Experimental data as given in PubChem BioAssay (NCI).
This is part of a sample that, as a whole, favours compounds with a hit. Of some 79,000 tested, about 15% had one in any assay. Activity calls are given as the source filed them. No stated cut-off is given here; in the data, active means growth inhibition above about 70%; inactive means the rest.

What was measured:
[1] = NCI Yeast Anticancer Drug Screen. Data for the rad52 strain (AID 147);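 further: 0% = growth of vehicle-treated control cultures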; conditions: S. cerevisiae rad52 mutant growth inhibition, stronger effect = higher value
Summary of the method: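 Inhibition of yeast growth, referenced to vehicle controls, was the measured output for a strain with defective DNA damage repair.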

[2] = NCI Yeast Anticancer Drug Screen. Data for the wt1 strain (AID 149);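 further: 0% = growth of vehicle-treated wt1 cultures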; conditions: S. cerevisiae wt1 strain (SPY 50644) growth inhibition, stronger effect = higher value
Summary of the method: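 Using yeast strain wt1, compound-induced growth inhibition was determined against vehicle-treated cultures.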

[3] = NCI Yeast Anticancer Drug Screen. Data for the mgt1 strain (AID 153); conditions: S. cerevisiae mgt1 mutant growth inhibition, stronger effect = higher value
Summary of the method: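 In the mgt1 strain, test compounds were added and growth inhibition was determined relative to vehicle-treated controls.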

[4] = NCI Yeast Anticancer Drug Screen. Data for the rad50 strain (AID 155);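 further: 0% = growth of vehicle-only cultures of the same strain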; conditions: S. cerevisiae rad50 strain growth inhibition, stronger effect = higher value
Summary of the method: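 Relative growth inhibition (compound vs vehicle) was measured in yeast with a defined repair-gene alteration.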

[5] = NCI Yeast Anticancer Drug Screen. Data for the mec2-1 strain (AID 157); conditions: S. cerevisiae mec2-1 strain, stronger effect = higher value
Summary of the method: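 Each compound was tested on mec2-1 yeast, a strain altered in DNA damage repair or cell cycle control. Growth inhibition is reported relative to vehicle.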

[6] = NCI Yeast Anticancer Drug Screen. Data for the sgs1 mgt1 strain (AID 161);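 further: 0% = growth of cultures given vehicle only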; conditions: S. cerevisiae sgs1 mgt1 strain, stronger effect = higher value
Summary of the method: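 Test agents were incubated with a DNA-repair-mutant yeast strain. Growth was then read and compared against vehicle-treated controls.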

[7] = NCI Yeast Anticancer Drug Screen. Data for the CLN2oe strain (AID 163);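 further: 0% = growth of vehicle-only control cultures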; conditions: S. cerevisiae CLN2oe strain, stronger effect = higher value
Summary of the method: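 First, the altered yeast strain was treated with each compound; second, its growth was measured; finally, inhibition was derived by comparison with vehicle controls.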

[8] = NCI Yeast Anticancer Drug Screen. Data for the cln2 rad14 strain (AID 165);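 further: 0% = growth equal to vehicle treated cultures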; conditions: S. cerevisiae cln2 rad14 strain, stronger effect = higher value
Summary of the method: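 Test compounds were added to cln2 rad14 yeast cultures; inhibition of growth was then determined by comparison with vehicle treatment.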

[9] = NCI Yeast Anticancer Drug Screen. Data for the bub3 strain (AID 167); conditions: S. cerevisiae bub3 mutant strain, stronger effect = higher value
Summary of the method: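 Screening used yeast with an engineered genetic alteration affecting cell cycle control. Compound-exposed cultures were compared with vehicle cultures, and reduced growth was taken as inhibition.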

[10] = NCI Yeast Anticancer Drug Screen. Data for the wt2 strain (AID 169);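 further: 0% = growth of vehicle-treated yeast cultures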; conditions: S. cerevisiae wt2 strain growth inhibition, stronger effect = higher value
Summary of the method: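 The panel's yeast strains carry defined changes in DNA repair or cell cycle genes. Each strain is grown with compound, and growth loss is scored relative to vehicle.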

[11] = NCI Yeast Anticancer Drug Screen. Data for the mlh1 strain (AID 171);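 further: 0% = growth of vehicle-treated control cultures of the same strain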; conditions: S. cerevisiae mlh1 strain growth inhibition, stronger effect = higher value
Summary of the method: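 Inhibition values reflect reduced yeast growth in the presence of compound, referenced to vehicle controls, using a strain chosen for its alteration in DNA repair or cell cycle control.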

[12] = NCI Yeast Anticancer Drug Screen. Data for the sgs1 strain (AID 173);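 further: 0% = growth of vehicle-only control cultures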; conditions: S. cerevisiae sgs1 mutant, stronger effect = higher value
Summary of the method: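 Vehicle-treated cultures served as reference for growth inhibition of a yeast strain altered in DNA damage repair or cell cycle control after compound exposure.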

[13] = NCI Yeast Anticancer Drug Screen. Data for the mlh1 rad18 strain (AID 175); conditions: S. cerevisiae mlh1 rad18 strain growth inhibition, stronger effect = higher value
Summary of the method: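 Inhibition values reflect reduced growth of mutant yeast versus vehicle-treated controls following compound exposure; the mutations affect DNA damage repair.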

[14] = NCI Yeast Anticancer Drug Screen. Data for the rad18 strain (AID 177); conditions: S. cerevisiae rad18 mutant growth inhibition, stronger effect = higher value
Summary of the method: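 Steps: expose repair-mutant yeast to compound; measure growth; express as inhibition relative to vehicle control.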

[15] = NCI Yeast Anticancer Drug Screen. Data for the rad50EPP+ strain (AID 151);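 further: 0% = growth of vehicle-treated control cultures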; conditions: S. cerevisiae rad50 mutant strain, stronger effect = higher value
Summary of the method: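 Genetically defined yeast (rad50EPP+, DNA damage repair alteration) is grown with compound, and inhibition of growth is expressed relative to vehicle-treated controls.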

[16] = NCI Yeast Anticancer Drug Screen. Data for the rad14 strain (AID 159);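 further: 0% = growth of vehicle-treated control cultures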; conditions: S. cerevisiae rad14 strain growth inhibition, stronger effect = higher value
Summary of the method: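 Screen for anticancer potential: a yeast strain altered in DNA damage repair is grown with compound, and reduced growth is quantified against vehicle controls.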

[17] = at 5.0 µM (retest, dose inferred, filed as 0.5)
[18] = at 50.0 µM (retest, dose inferred, filed as 5.0)

Measured: growth inhibition

Cc1ccc2c(c1N)C(=O)c1ccccc1C2=O
active: [1]; at 33.0 µM 73% | [1]; at 100.0 µM 73% | [4]; [18] 91% | [13]; at 50.0 µM 71.8%
inactive: [1]; at 1.2 µM 8% | [1]; at 3.7 µM 22% | [1]; at 11.0 µM 47% | [2]; at 1.2 µM -3% | [2]; at 3.7 µM -1% | [2]; at 11.0 µM 6% | [2]; at 33.0 µM 5% | [2]; at 100.0 µM 5% | [3]; at 1.2 µM -3% | [3]; at 3.7 µM -3% | [3]; at 11.0 µM 6% | [3]; at 33.0 µM -8% | [3]; at 100.0 µM 6% | [4]; at 1.2 µM 5% | [4]; at 3.7 µM 19% | [4]; [17] 59% | [4]; at 11.0 µM 40% | [4]; at 33.0 µM 62% | [4]; at 50.0 µM 30.5% | [4]; at 100.0 µM 63% | [5]; at 1.2 µM 2% | [5]; at 3.7 µM 4% | [5]; [17] 8% | [5]; at 11.0 µM 8% | [5]; at 33.0 µM 11% | [5]; [18] 36% | [5]; at 50.0 µM 42% | [5]; at 100.0 µM 15% | [6]; [17] 7% | [6]; [18] 42% | [6]; at 50.0 µM 45.2% | [7]; at 1.2 µM -4% | [7]; at 3.7 µM -3% | [7]; at 11.0 µM -4% | [7]; at 33.0 µM -4% | [7]; at 100.0 µM 6% | [8]; [17] 6% | [8]; [18] 14% | [8]; at 50.0 µM 40.8% | [9]; at 1.2 µM 2% | [9]; at 3.7 µM 13% | [9]; [17] -9% | [9]; at 11.0 µM 31% | [9]; at 33.0 µM 37% | [9]; [18] 62% | [9]; at 50.0 µM 61.4% | [9]; at 100.0 µM 35% | [10]; at 1.2 µM -3% | [10]; at 3.7 µM 1% | [10]; at 11.0 µM 6% | [10]; at 33.0 µM 10% | [10]; at 100.0 µM 8% | [11]; at 1.2 µM -3% | [11]; at 3.7 µM -1% | [11]; at 11.0 µM 10% | [11]; at 33.0 µM 5% | [11]; at 100.0 µM 4% | [12]; at 1.2 µM -4% | [12]; at 3.7 µM -3% | [12]; at 11.0 µM 1% | [12]; at 33.0 µM 7% | [12]; at 100.0 µM 5% | [13]; [17] 15% | [13]; [18] 45% | [14]; at 1.2 µM -4% | [14]; at 3.7 µM 1% | [14]; at 11.0 µM 5% | [14]; at 33.0 µM 3% | [14]; at 100.0 µM 13%

[O-][n+]1c2cccc(O)c2[n+]([O-])c2cccc(O)c21
inactive: [1]; at 1.2 µM 23% | [1]; at 3.7 µM 57% | [15]; at 1.2 µM 25% | [15]; at 3.7 µM 63% | [3]; at 1.2 µM 3% | [3]; at 3.7 µM 10% | [3]; at 11.0 µM 8% | [3]; at 33.0 µM 2% | [3]; at 100.0 µM 18% | [4]; at 1.2 µM 24% | [4]; at 3.7 µM 55% | [4]; [17] 15% | [5]; at 1.2 µM 3% | [5]; at 3.7 µM 9% | [5]; [17] 15% | [5]; at 11.0 µM 18% | [5]; at 33.0 µM 26% | [5]; at 50.0 µM 35.8% | [5]; at 100.0 µM 46% | [16]; at 1.2 µM 2% | [16]; at 3.7 µM 23% | [16]; at 11.0 µM 12% | [16]; at 33.0 µM 20% | [16]; at 100.0 µM 38% | [6]; [17] 6% | [6]; at 50.0 µM 35% | [7]; at 1.2 µM 0% | [7]; at 3.7 µM 0% | [7]; at 11.0 µM 3% | [7]; at 33.0 µM 11% | [7]; at 100.0 µM 11% | [8]; [17] 65% | [9]; at 1.2 µM 4% | [9]; at 3.7 µM 3% | [9]; [17] 0% | [9]; at 11.0 µM 0% | [9]; at 33.0 µM 3% | [9]; at 50.0 µM 42.8% | [9]; at 100.0 µM 1% | [10]; at 1.2 µM 2% | [10]; at 3.7 µM 5% | [10]; at 11.0 µM 11% | [10]; at 33.0 µM 12% | [10]; at 100.0 µM 24% | [11]; at 1.2 µM 3% | [11]; at 3.7 µM 0% | [11]; at 11.0 µM 11% | [11]; at 33.0 µM 18% | [11]; at 100.0 µM 44% | [12]; at 1.2 µM 6% | [12]; at 3.7 µM 14% | [12]; at 11.0 µM 31% | [12]; at 33.0 µM 46% | [12]; at 100.0 µM 66% | [13]; [17] -7% | [13]; at 50.0 µM 57.2%
active: [1]; at 11.0 µM 89% | [1]; at 33.0 µM 93% | [1]; at 100.0 µM 95% | [15]; at 11.0 µM 89% | [15]; at 33.0 µM 94% | [15]; at 100.0 µM 96% | [4]; at 11.0 µM 85% | [4]; at 33.0 µM 92% | [4]; [18] 95% | [4]; at 50.0 µM 86.4% | [4]; at 100.0 µM 95% | [5]; [18] 80% | [6]; [18] 81% | [8]; [18] 94% | [8]; at 50.0 µM 82.8% | [9]; [18] 72% | [13]; [18] 94%
